# Bioassay records (PubChem BioAssay)
# HTT prom inh = Primary qHTS for Identification of Small Molecule Inhibitors of Huntingtin Promoter Activity; hit rate 0.93% among 48,000; AID 1508623, 2021; HEK293 HTT promoter firefly luciferase reporter, 24 h; Potency, µM (titrated, usually from 57.5 µM), usual class: inhibitors; further: nearly all actives have a fitted effect of over 50% in size
#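 HEK293 cells carrying firefly luciferase reporters were seeded at 2,500 per well in Opti-MEM and cultured for 24 h. They were then treated with compounds at up to 57.5 uM final for 24 h at 37 degrees C before Dual-Glo luminescence readout.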
# HTT-AS promoter = Primary qHTS for Identification of Small Molecule Activators of Huntingtin-Antisense Promoter Activity; HEK293 HTT-AS promoter firefly luciferase reporter, 24 h; response scale: percent change from vehicle, -100% = no light; Potency, µM (series often up to 57.5 µM), usual class: activators; hit rate 0.24% among 48,000; further: nearly all actives have a fitted effect of over 55% in size
#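 Quantitative HTS used concentration series of up to 57.5 uM final on HEK293 luciferase reporter cells, 24 h at 37 degrees C. Readout was Dual-Glo firefly luminescence.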
# PMP22 txn = Cell-based coincidence reporter assay to measure PMP22 gene transcription in S16 Pmp22-F2sN cells - Primary screen | S16 Pmp22-F2sN Schwann cells, FLuc/NLuc coincidence luminescence, 24 h | Potency, µM (series often up to 57.5 µM), most hits filed as inhibitors | hit rate 2% among 43,000; active means clear falling dose curves in both reporters; inconclusive means both reporters move, but less clearly or upward; inactive means either reporter flat; the % is the NLuc reporter signal
#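 S16(c9) Schwann cells with FLuc/NLuc coincidence reporter in the Pmp22 3' UTR; compounds pin-transferred, 24 h at 37C. Dual-luciferase read: FLuc first, then NLuc after Stop&Glo, each 10 min at room temperature.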
# mTORC1 inh = Acumen qHTS Assay for Inhibitors of the mTORC1 Signaling Pathway in MEF (Tsc2-/-, p53-/-) Cells: Sytravon. Tsc2-/- p53-/- MEF, phospho-rpS6 immunofluorescence/PI, 24 h. Potency, µM (titrated, usually from 38.3 µM), usual class: inhibitors. hit rate 0.78% among 44,000; further: nearly all actives have a fitted effect of over 50% in size
#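 Readout is phospho-S6 Alexa 488 signal normalized to PI per well, reported as % active cells with thresholds set from rapamycin (7.5 nM) and DMSO controls. Cells: Tsc2-/-, p53-/- MEFs, 24 hrs compound at 37 C; PI cell number serves as viability.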
# S16 viability = Cell viability qHTS assay in S16 Pmp22-F2sN cells. S16 Pmp22-F2sN Schwann cells (luciferase reporters placed in the Pmp22 gene) viability, CellTiter-Glo, 24 h. hit rate 0.48% among 43,000. Potency, µM (series often up to 57.5 µM), usual class: cytotoxic. AID 1508642, 2021; further: nearly all actives have a fitted effect of over 65% in size
#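 S16 Schwann cells carrying the Pmp22-F2sN reporter, seeded in 1536-well format, were exposed to library compounds for 24 h at 37C. Viability was read as CellTiter-Glo luminescence after 15 min at room temperature.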
# SKOV3 invasion = Primary qHTS assay for Inhibitors of ovarian cancer metastasis using an organotypic tumor microenvironment (TME) model. SKOV3ip1-GFP adhesion/invasion on 3D omental model, fluorescence. AID 1963576, 2024. hit rate 0.1% among 46,000. Potency, µM (titrated, usually from 45.8 µM), usual class: inhibitors; further: nearly all actives have a fitted effect of over 65% in size
#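 Primary human omental fibroblast/mesothelial 3D culture pre-formed 48 h. SKOV3ip1-GFP cells added with compounds (0.36-46 umol/L), incubated 2 h RT/16 h 37 C, fixed; GFP cells quantified at 488/509 nm.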
# Hits are given with their value; – = inactive; ? = inconclusive; · = no result shown; [ ] = dose if it differs, or a comment. Rows were chosen to be rich in hits. Some 3.6% of all compounds tested hit in one or more screens of this group. Unless noted, the call rests on the fitted dose curve; in most records, active means well fitted curve in the direction sought with a large enough effect; inconclusive means small, poorly fitted or top-dose-only effect, or another doubt; inactive means no such curve, though single readings can be large; an effect the other way counts as inactive or inconclusive.
SMILES,HTT prom inh,HTT-AS promoter,PMP22 txn,mTORC1 inh,S16 viability,SKOV3 invasion
CCC(=O)Nc1ccc(-c2nc3ncccc3o2)cc1C,–,11.2µM,–,–,–,–
Oc1ccc(C2CCN(c3ccnc4ccccc34)CC2)cc1O,?,–,·,·,·,–
Cc1ccc(NC(=O)c2c(NC(=O)C(F)(F)F)sc3c2CCCCC3)cc1,1.41µM,–,10.4µM,–,?,–
CC(C)c1ccc(C2NC(=O)c3c(sc4c3CCN(C)C4)N2)cc1 (configuration not stated),–,–,?,–,?,–
Nc1ncn([C@@H]2O[C@H](CO)[C@@H](O)[C@@H]2O)c(=O)n1,?,–,·,·,·,–
CN(C)c1ccc(CNC(=O)C2CCCN(S(=O)(=O)c3ccc4c(c3)oc(=O)n4C)C2)cc1 (configuration not stated),–,–,–,–,–,–
Cc1ccc(C(=O)Nc2ccccc2)cc1S(=O)(=O)Nc1ccc(Br)cc1,?,–,–,–,–,–
Cc1ccc(CN2c3ccccc3-c3nc(SCC(=O)NCCc4ccccc4)ncc3S2(=O)=O)cc1,–,–,–,–,–,–
Cn1nc(-c2ccc(C(=O)Nc3ccc(OC(F)(F)F)cc3)cc2)c2ccccc2c1=O,10µM,–,?,–,?,?
Cc1ccc(-n2c(=O)c3ccc(C(=O)NCc4ccco4)cc3n(Cc3ccc(Cl)cc3)c2=O)cc1,–,–,?,11.7µM,?,–
COc1ccc(Cl)cc1NC(=O)CSC1=Nc2ccccc2C2=NC(CCC(=O)NCc3ccc(F)cc3)C(=O)N12 (configuration not stated),–,–,?,–,–,–
Cc1cccc2c1-c1sc(C(=O)NCCc3ccc(Cl)cc3)cc1CO2,?,–,?,?,31.6µM,–
CC1=Nc2cc(C(=O)NC3CCCC3)ccc2Sc2ccc(Cl)cc21,?,–,5.3µM,–,?,–
Oc1ccc(-c2ccc(-c3cc(Nc4cccc(CNC5CC5)c4)n[nH]3)cc2)c(O)c1,?,–,·,·,·,–
COCCn1c(CNC(=O)c2cc([N+](=O)[O-])ccc2Cl)nc2cccnc21,–,–,–,–,–,–
Cc1cccc(NS(=O)(=O)c2ccc3c(c2)CCN3C(=O)C2CCC2)c1,20µM,–,?,–,–,–
CCCCOC(=O)c1ccc(NC(=O)c2ccc3c(c2)CCCN3S(C)(=O)=O)cc1,5.01µM,–,–,?,–,–
CN(c1ccccc1)S(=O)(=O)c1ccc(NC(=O)c2nc(S(C)(=O)=O)ncc2Cl)cc1,?,–,2.12µM,1.17µM,4.47µM,–
Nc1ncnc2c1c(-c1cccc(OCc3ccccc3)c1)cn2C1CC(CN2CCC2)C1 (configuration not stated),–,–,·,·,·,–
CC1(C)CC(=O)c2c(C(F)(F)F)nn(-c3ccc(C(N)=O)c(NC4CCC(OC(=O)CN)CC4)c3)c2C1 (configuration not stated),?,–,·,·,·,–
COc1cc(C(C)C)c(Oc2cnc(NC(CO)CO)nc2N)cc1I,–,–,·,·,·,–
Cc1ccc(NC(=O)C2CCCN2S(=O)(=O)c2ccc3c(c2)n(C)c(=O)c(=O)n3C)cc1 (configuration not stated),–,–,–,–,–,–
Cc1c(-c2cccc3c(CCCOc4cccc5ccccc45)c(C(=O)O)n(Cc4cccnc4)c23)c(COc2ccc(N3CCN([S+](=O)([O-])N(C)C)CC3)cc2)nn1C,?,–,·,·,·,–
O=C(NCCCNc1nc(Nc2cccc(NC(=O)N3CCCC3)c2)ncc1I)c1cccs1,?,–,·,·,·,–
COc1cc(NS(=O)(=O)c2ccc(-c3cc(C)no3)cc2)cc(OC)c1,1.78µM,–,3.35µM,?,?,–
SMILES,HTT prom inh,HTT-AS promoter,PMP22 txn,mTORC1 inh,S16 viability,SKOV3 invasion
CCCSc1ncc(Cl)c(C(=O)Nc2ccc(S(=O)(=O)N(C)c3ccccc3)cc2)n1,?,–,?,–,–,–
CCS(=O)(=O)c1ncc(Cl)c(C(=O)N(Cc2ccccc2)c2ccc(OC)cc2)n1,15.8µM,–,2.24µM,2.61µM,4.47µM,?
CC(=O)OCC(=O)[C@@]12N=C(C)O[C@H]1C[C@H]1[C@@H]3CCC4=CC(=O)C=C[C@]4(C)[C@@H]3[C@@H](O)C[C@@]12C,?,–,·,·,·,–
COc1ccc(CN2CCc3nc(N4CCN(c5ccc(F)cc5)CC4)ncc3C2)c(OC)c1OC,1.6µM,–,13µM,–,16µM,–
CCC1CN(C(=O)NCc2ccc(F)cc2)c2cc(C)ccc2O1 (configuration not stated),–,–,–,21µM,–,–
O=C(Cn1nc(C(F)(F)F)c2c1CCCC2)Nc1cccc(Cl)c1,?,–,?,–,20µM,–
C=CCc1c(C)nc2nc(SCC(=O)Nc3ccc(C)c(C)c3)nn2c1C,–,–,?,10µM,?,–
CN(C)CC1CCN(C2CCN(C(=O)c3cccc(-c4cc(O)c5ncccc5c4)c3)CC2)CC1,–,·,·,·,·,·
CCOC(=O)c1c(C)n(-c2ccccc2)c2ccc(OC(=O)c3ccccc3)cc12,20µM,–,?,–,–,–
CCN(c1ccccc1)S(=O)(=O)c1ccc(NC(=O)c2cc(=O)c3ccc(C)c(C)c3o2)cc1,–,–,–,–,–,–
CCCCCN(CCC12CC3CC(CC(C3)C1)C2)C(=O)NCCCc1ccncc1,–,–,·,·,·,–
Cc1ccc(CN2c3ccccc3-c3nc(SCC(=O)Nc4c(C)cc(C)cc4C)ncc3S2(=O)=O)cc1,–,–,?,–,28µM,–
CC(Oc1ccc(Br)cc1)C(=O)Nc1ncn[nH]1 (configuration not stated),–,–,–,–,–,–
CCS(=O)(=O)c1ncc(Cl)c(C(=O)NCc2ccc(OC)cc2)n1,?,–,6.48µM,3.69µM,2.82µM,?
NS(=O)(=O)c1ccc(Nc2nc(OCC3CCCCC3)c3[nH]cnc3n2)cc1,–,–,·,·,·,–
Cc1cc(C(C)Nc2ccccc2)c2nc(N3CCOCC3)cc(=O)n2c1 (configuration not stated),–,–,·,·,·,–
CCOC(=O)c1ccc(NC(=O)c2nc(S(=O)(=O)Cc3ccccc3)ncc2Cl)cc1,?,–,1.89µM,?,5.01µM,?
CCSc1ncc(Cl)c(C(=O)Nc2c(C(=O)Nc3cccc(C)c3)oc3ccccc23)n1,–,–,–,–,–,–
